Assays:
Assay in all cases: log2 ratio of Biotin-Ahx-Ub-VS probe labelling (fragment/DMSO); higher = less target engagement (more negative = stronger competition), active = hit call of the paper (q ≤ 0.05, log2 ratio ≤ -1)
Conditions in all cases: compound concentration: 200 uM; treatment time: 3 h
OTUD6B = target: T1, OTUD6B (UniProt Q8N6M0)
T1 sequence (whole entry): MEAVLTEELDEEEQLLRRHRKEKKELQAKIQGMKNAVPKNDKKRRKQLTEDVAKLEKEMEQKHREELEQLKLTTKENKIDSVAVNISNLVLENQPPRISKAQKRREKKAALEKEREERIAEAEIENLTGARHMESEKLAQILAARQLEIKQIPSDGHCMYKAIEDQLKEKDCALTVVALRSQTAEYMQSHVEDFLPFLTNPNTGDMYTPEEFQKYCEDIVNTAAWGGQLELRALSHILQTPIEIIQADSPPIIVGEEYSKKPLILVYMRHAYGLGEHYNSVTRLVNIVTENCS
Method in brief: (§1)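 Fragment (200 µM) or vehicle was incubated for 3 h with triplicate HEK293T lysate samples of 495 µg, which were then treated with Biotin-Ahx-Ub-VS at 0.5 µM final for 1 h. Labelled DUBs were enriched on NeutrAvidin, digested with LysC and trypsin, and analysed by diaPASEF LC-MS/MS. Values are average log2 fragment/vehicle ratios from an unpaired t-test on global-median-normalised Spectronaut label-free quantities, using proteins with ≥2 unique peptides.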

OTUD7B = target: T2, OTUD7B (UniProt Q6GQQ9)
T2 sequence (whole entry): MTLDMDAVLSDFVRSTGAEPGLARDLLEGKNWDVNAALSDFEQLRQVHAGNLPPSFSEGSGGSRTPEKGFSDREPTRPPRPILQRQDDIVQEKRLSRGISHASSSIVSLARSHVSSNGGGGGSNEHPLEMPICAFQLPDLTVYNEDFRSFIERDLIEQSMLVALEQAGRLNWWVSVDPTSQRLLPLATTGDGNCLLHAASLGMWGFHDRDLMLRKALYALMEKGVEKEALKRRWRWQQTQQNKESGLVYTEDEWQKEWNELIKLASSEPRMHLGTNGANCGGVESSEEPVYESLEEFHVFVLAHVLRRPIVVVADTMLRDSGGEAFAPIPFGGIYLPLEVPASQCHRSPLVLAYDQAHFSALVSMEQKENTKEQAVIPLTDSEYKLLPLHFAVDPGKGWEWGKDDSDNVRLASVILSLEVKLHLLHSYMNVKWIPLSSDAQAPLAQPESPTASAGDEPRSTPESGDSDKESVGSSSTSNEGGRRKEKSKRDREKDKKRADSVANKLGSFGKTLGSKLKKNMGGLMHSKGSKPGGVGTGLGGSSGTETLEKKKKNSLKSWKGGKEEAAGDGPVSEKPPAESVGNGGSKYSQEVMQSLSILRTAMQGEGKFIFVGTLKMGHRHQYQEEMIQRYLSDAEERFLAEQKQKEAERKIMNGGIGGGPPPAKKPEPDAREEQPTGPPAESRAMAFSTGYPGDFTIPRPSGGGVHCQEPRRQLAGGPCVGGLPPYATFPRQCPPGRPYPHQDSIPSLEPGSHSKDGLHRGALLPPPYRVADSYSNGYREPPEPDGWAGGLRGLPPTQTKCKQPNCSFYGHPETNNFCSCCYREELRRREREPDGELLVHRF
Method in brief: as §1

PRPF8 = PRPF8 (UniProt Q6P2Q9)
Method in brief: as §1

PSMD7 = target: T3, PSMD7 (UniProt P51665)
T3 sequence (whole entry): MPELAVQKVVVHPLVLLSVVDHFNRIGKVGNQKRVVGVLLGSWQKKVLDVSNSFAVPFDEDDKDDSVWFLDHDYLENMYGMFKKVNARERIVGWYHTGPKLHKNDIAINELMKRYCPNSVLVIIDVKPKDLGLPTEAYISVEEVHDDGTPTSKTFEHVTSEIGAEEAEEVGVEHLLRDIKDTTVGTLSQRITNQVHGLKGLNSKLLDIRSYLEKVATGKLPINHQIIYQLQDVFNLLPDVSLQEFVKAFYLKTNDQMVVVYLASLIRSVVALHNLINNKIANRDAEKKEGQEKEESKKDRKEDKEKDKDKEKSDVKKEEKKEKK
Method in brief: as §1

UCHL1 = UCHL1 (UniProt P09936)
Method in brief: as §1

UCHL3 = target: T4, UCHL3 (UniProt P15374)
T4 sequence (whole entry): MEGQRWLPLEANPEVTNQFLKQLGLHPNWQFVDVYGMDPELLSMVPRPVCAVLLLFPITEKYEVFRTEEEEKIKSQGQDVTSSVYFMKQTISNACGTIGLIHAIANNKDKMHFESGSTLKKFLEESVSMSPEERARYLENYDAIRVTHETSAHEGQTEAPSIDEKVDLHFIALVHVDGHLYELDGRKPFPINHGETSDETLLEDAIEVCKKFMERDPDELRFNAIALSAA
Method in brief: as §1

UCHL5 = target: T5, UCHL5 (UniProt Q9Y5K5)
T5 sequence (whole entry): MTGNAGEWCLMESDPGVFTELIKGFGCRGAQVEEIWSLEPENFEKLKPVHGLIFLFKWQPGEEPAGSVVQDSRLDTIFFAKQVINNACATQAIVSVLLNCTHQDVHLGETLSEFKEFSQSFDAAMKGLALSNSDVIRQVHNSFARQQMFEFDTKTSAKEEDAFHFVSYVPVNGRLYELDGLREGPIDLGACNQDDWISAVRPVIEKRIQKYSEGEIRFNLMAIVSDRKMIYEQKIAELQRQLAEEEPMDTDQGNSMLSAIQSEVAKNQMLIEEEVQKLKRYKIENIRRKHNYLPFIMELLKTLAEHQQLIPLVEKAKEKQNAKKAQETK
Method in brief: as §1

USP10 = USP10 (UniProt Q14694)
Method in brief: as §1

USP15 = target: T6, USP15 (UniProt Q9Y4E8)
T6 sequence (whole entry): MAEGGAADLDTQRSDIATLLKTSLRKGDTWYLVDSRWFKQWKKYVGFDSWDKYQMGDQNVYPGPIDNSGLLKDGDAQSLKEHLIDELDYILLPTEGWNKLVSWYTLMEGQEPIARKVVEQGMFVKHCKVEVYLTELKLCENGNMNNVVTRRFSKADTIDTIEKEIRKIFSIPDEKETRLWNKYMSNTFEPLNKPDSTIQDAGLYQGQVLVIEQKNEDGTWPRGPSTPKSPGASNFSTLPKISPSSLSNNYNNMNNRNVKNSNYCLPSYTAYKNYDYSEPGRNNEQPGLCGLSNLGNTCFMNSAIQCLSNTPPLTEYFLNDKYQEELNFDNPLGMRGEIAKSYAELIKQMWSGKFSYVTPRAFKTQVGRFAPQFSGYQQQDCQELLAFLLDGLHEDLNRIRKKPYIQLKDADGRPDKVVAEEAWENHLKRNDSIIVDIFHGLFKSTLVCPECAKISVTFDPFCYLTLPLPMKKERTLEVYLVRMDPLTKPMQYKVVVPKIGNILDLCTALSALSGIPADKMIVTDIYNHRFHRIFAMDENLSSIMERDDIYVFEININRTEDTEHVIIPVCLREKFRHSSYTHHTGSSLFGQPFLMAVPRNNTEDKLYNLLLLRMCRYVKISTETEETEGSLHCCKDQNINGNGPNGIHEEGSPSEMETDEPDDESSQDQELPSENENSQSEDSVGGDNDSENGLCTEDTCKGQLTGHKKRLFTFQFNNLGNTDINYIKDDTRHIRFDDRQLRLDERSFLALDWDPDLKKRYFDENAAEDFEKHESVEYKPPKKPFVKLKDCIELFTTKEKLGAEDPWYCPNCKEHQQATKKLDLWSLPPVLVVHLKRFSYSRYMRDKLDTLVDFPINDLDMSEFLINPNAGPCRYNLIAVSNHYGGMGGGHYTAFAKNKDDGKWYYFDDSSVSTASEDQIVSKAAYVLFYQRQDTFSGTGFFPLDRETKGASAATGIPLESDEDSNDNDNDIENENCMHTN
Method in brief: as §1

USP16 = USP16 (UniProt Q9Y5T5)
Method in brief: as §1

Measured: log2 ratio of Biotin-Ahx-Ub-VS probe labelling

UCHL1, sequence (P09936 whole entry, looked up): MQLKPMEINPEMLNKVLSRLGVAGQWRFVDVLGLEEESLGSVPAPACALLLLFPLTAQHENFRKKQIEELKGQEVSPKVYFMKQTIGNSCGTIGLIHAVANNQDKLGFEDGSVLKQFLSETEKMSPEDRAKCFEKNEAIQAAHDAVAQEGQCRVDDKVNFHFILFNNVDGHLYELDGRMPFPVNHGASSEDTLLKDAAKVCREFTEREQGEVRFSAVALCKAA
USP16, sequence (Q9Y5T5 whole entry, looked up): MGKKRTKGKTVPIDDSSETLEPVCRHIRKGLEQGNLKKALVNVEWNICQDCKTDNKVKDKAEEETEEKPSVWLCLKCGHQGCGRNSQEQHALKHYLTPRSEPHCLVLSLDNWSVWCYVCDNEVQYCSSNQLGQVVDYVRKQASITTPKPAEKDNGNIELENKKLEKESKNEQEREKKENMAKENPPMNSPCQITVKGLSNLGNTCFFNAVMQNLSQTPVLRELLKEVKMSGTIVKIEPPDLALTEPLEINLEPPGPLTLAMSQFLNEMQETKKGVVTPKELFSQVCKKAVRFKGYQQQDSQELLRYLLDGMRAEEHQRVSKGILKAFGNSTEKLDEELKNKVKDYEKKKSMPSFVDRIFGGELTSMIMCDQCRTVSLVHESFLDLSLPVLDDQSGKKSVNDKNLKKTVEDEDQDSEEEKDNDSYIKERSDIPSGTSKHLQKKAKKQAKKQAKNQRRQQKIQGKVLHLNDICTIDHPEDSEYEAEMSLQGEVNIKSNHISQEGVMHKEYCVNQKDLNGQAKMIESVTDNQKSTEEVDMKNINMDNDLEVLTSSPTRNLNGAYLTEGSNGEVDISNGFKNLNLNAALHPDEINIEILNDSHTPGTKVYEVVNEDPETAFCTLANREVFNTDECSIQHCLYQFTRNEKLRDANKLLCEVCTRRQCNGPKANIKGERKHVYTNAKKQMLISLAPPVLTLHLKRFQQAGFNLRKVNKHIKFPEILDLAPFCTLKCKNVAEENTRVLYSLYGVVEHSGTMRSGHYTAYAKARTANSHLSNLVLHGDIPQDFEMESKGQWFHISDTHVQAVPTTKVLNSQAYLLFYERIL
USP10, sequence (Q14694 whole entry): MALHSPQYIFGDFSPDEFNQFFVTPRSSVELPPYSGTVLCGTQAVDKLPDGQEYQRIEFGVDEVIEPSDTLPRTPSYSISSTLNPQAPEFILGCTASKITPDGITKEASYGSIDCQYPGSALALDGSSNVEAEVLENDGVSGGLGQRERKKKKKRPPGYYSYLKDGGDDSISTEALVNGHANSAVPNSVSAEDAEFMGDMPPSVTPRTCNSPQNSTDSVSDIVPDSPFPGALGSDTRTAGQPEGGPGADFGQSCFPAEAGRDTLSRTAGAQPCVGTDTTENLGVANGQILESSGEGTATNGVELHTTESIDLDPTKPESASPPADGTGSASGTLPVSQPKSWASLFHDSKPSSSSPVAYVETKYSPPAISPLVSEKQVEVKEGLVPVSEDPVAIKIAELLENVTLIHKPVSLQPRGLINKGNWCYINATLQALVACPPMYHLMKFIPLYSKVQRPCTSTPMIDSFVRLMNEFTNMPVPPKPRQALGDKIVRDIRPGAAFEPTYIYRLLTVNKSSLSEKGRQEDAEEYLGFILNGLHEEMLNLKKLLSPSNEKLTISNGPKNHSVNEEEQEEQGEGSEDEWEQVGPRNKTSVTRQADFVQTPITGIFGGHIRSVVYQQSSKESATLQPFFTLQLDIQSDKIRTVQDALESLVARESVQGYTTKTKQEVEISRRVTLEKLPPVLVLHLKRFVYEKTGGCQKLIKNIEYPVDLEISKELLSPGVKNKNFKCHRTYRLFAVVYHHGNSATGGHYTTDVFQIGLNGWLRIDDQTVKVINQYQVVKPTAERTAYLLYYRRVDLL

O=C(CCl)N1CCC(C(=O)N2CCCCCC2)CC1
inactive: OTUD6B 0.0239 | OTUD7B -0.19 | PRPF8 0.0601 | PSMD7 -0.0463 | UCHL3 0.241 | UCHL5 -0.191 | USP10 -0.0405 | USP15 -0.115 | USP16 -0.164
active: UCHL1 -1.19

— the supplement of paper PMC11732987, “Enantioselective OTUD7B fragment discovery through chemoproteomics screening and high-throughput optimisation” (Communications Chemistry, 2025)
